Test results taken from PubChem BioAssay (Tox21).
A number with no mark means an inactive call. Entries that show only a call come without a potency. Calls of active or inactive are those of the source. Unless noted, the call rests on the fitted dose curve; in most records, active means well fitted curve in the direction sought with a large enough effect in the repeat runs; inconclusive means weak or mixed curves; inactive means no such curve, though single readings can be large; an effect the other way counts as inactive or inconclusive.

How the values were obtained:
[1] = qHTS assay for small molecules that induce genotoxicity in human embryonic kidney cells expressing luciferase-tagged ATAD5 (AID 651632); further: nearly all actives have a fitted effect of over 15% in size
Method in brief: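 Concentration-response screen for ATAD5 upregulation in HEK293T luciferase reporter cells; 16 hr treatment at 37C, then luminescence after 30 min with Amplite at room temperature.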

[2] = qHTS assay for small molecule agonists of the p53 signaling pathway - cell viability (AID 651633; calls by dose curve;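 further: p53RE-bla HCT reporter cells with a stable beta-lactamase p53 reporter; series mostly up to about 83 µM; nearly all actives have a fitted effect of over 30% in size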)
Method in brief: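 Viability counter-read: CellTiter-Glo luminescence (30 min, room temperature) in the same p53RE-bla plates. These plates had been exposed to compounds for 16 h at 37 C.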

[3] = qHTS assay for small molecules that induce genotoxicity in human embryonic kidney cells expressing luciferase-tagged ATAD5 - cell viability (AID 651634; calls by dose curve; further: nearly all actives have a fitted effect of over 25% in size; further: potency means the concentration at half of the fitted maximal effect)
Method in brief: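 15.5 hr compound or vehicle exposure of HEK293T cells expressing luciferase-tagged ATAD5 at 37C; live-cell protease activity is read by fluorescence after 30 min of CellTiter-Fluor.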

[4] = qHTS assay for small molecule disruptors of the mitochondrial membrane potential - cell viability (AID 720634; calls by dose curve;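 further: human HepG2 liver cancer cells; series mostly up to about 83 µM; nearly all actives have a fitted effect of over 20% in size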)
Method in brief: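 In this qHTS format, HepG2 cells plated overnight were pinned with compound, incubated 1 hr, and assayed for ATP luminescence with CellTiter-Glo after m-MPI dye addition.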

[5] = qHTS assay to test for compound auto fluorescence at 590 nm (red) in HepG2 cells (AID 720674)
Method in brief: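 1 hr compound incubation on HepG2 cells, 37 C, 5% CO2; plate read ex 540 nm / em 590 nm; intensities reported as Rose Bengal sodium equivalents.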

[6] = qHTS assay to test for compound auto fluorescence at 460 nm (blue) in HEK293 cells (AID 720678)
Method in brief: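 HEK293, 2,000 cells/well, 10% dialyzed FBS; attach 4-5 hr 37C; pin compound or DMSO; o/n 37C/5% CO2; fluorescence 405/460 nm; triamterene-equivalent units.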

[7] = qHTS assay to test for compound auto fluorescence at 590 nm (red) in HEK293 cells (AID 720679)
Method in brief: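 Intensity at 540nm excitation and 590nm emission is reported as Rose Bengal sodium-equivalent autofluorescence. Measurements followed overnight exposure (37C, 5% CO2) of HEK293 cells, 2,000 per well, to 23 nL compound.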

[8] = qHTS assay to test for compound auto fluorescence at 460 nm (blue) in HEK293 cell free culture (AID 720681)
Method in brief: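 Blue fluorescence (Ex 405/Em 460 nm, triamterene-equivalent) was read immediately after pin transfer of compound or DMSO into medium (DMEM, 10% FBS) without cells.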

[9] = qHTS assay to test for compound auto fluorescence at 535 nm (green) in HEK293 cell free culture (AID 720682)
Method in brief: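 Compounds were pin-transferred into cell-free DMEM with 10% FBS, and green fluorescence was read at excitation 485 nm and emission 535 nm. Intensities were expressed as fluorescein-equivalent values.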

[10] = qHTS assay to test for compound auto fluorescence at 590 nm (red) in HEK293 cell free culture (AID 720683)
Method in brief: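 Red-channel autofluorescence of compounds in culture medium (DMEM, 10% FBS), no cells, measured at 540/590 nm. Rose Bengal sodium is the reference fluorophore for equivalence.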

[11] = qHTS assay to test for compound auto fluorescence at 590 nm (red) in HepG2 cell free culture (AID 720684)
Method in brief: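 No cells present: MEM + 10% FBS only. Compound pinned in, red label read (540/590 nm). Activity = fluorescence equivalent to Rose Bengal sodium.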

[12] = qHTS assay to test for compound auto fluorescence at 460 nm (blue) in HepG2 cells (AID 720687)
Method in brief: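 Blue-channel autofluorescence (Ex/Em 405/460 nm, triamterene-equivalent) was measured after 1 hr compound exposure at 37 C, 5% CO2. Cells were HepG2, plated overnight at 37 C in MEM plus 10% FBS.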

[13] = molecular target: Glucocorticoid receptor (Homo sapiens) (UniProt P04150); experiment: qHTS assay to identify small molecule agonists of the glucocorticoid receptor (GR) signaling pathway (AID 720691; active means well fitted activation curve with a large enough effect in the signal ratio in the repeat runs, not every such curve was filed as active; inconclusive means weak or mixed curves, or effect the other way; inactive means no such curve, though single readings can be large or run the other way; the % refers to the signal ratio; further: potency means the concentration at half of the fitted maximal effect)
Glucocorticoid receptor (Homo sapiens), sequence (P04150 whole entry, looked up): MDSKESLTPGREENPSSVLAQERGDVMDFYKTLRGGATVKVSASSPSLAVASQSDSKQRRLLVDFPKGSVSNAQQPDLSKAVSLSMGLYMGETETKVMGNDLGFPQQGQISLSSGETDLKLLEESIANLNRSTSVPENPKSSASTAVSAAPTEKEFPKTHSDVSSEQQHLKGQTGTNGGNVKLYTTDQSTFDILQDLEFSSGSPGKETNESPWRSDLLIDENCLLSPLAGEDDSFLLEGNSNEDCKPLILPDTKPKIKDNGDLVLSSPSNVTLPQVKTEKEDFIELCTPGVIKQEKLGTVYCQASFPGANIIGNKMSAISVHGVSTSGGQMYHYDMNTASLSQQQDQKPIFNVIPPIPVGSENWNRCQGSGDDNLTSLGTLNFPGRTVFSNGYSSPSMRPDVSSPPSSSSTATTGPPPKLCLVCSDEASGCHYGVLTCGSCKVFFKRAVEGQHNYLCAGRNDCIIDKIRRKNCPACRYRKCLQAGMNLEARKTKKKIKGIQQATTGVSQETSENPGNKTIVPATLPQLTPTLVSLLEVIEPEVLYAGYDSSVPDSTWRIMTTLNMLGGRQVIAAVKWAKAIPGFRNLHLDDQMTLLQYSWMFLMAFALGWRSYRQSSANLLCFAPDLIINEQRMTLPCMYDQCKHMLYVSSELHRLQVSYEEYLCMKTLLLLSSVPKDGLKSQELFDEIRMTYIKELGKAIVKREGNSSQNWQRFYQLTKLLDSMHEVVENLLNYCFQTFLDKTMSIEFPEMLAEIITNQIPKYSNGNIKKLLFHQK
Method in brief: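 Measures GR pathway activation through a GRE-beta-lactamase reporter stably integrated in HeLa cells, with 18 h compound treatment at 37 C and fluorescence detection using a FRET substrate.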

[14] = molecular target: Glucocorticoid receptor (Homo sapiens) (UniProt P04150); experiment: qHTS assay to identify small molecule antagonists of the glucocorticoid receptor (GR) signaling pathway (AID 720692; active means well fitted inhibition curve with a large enough effect in the signal ratio in the repeat runs, not every such curve was filed as active; inconclusive means weak or mixed curves, or effect the other way; inactive means no such curve, though single readings can be large or run the other way; the % refers to the signal ratio)
Method in brief: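 Tox21 10K library screened in concentration-response for blockade of dexamethasone (5 nM final)-induced GRE-bla reporter activity in HeLa cells; 18 h treatment, fluorescence read.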

[15] = qHTS assay to test for compound auto fluorescence at 535 nm (green) in HEK293 cells (AID 720680)
[16] = qHTS assay to test for compound auto fluorescence at 460 nm (blue) in HepG2 cell free culture (AID 720685)
Method in brief: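 Cell-free plates of MEM plus 10% FBS received 23 nL compound or DMSO vehicle; blue-channel (405/460 nm) intensity scored against triamterene as reference fluorophore.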

[17] = qHTS assay to test for compound auto fluorescence at 535 nm (green) in HepG2 cell free culture (AID 720686)
[18] = qHTS assay for small molecule disruptors of the mitochondrial membrane potential (AID 720635); further: potency means the concentration at half of the fitted maximal effect
Method in brief: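 Mitochondrial membrane potential tracked with Mito-MPS dye, red aggregates (ex 540/em 590 nm) against green monomers (ex 490/em 535 nm). Compound treatment 1 hr at 37C, dye 30 min in HepG2.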

[19] = qHTS assay to test for compound auto fluorescence at 535 nm (green) in HepG2 cells (AID 720675)

CC(C)COC(=O)CC(C(=O)OCC(C)C)S(=O)(=O)O (stereo not given)
outcome [1]: inactive | outcome [2]: inactive | Potency [3]: inactive | outcome [4]: inactive | outcome [5]: inactive | outcome [6]: inactive | outcome [7]: inactive | outcome [8]: inactive | outcome [9]: inactive | outcome [10]: inactive | outcome [11]: inactive | outcome [12]: inactive | Potency [13]: inactive | outcome [14]: inactive

CN(C1CCCCC1)S(=O)(=O)c1ccccc1N
outcome [1]: inactive | outcome [2]: inactive | Potency [3]: inactive | outcome [4]: inactive | outcome [5]: inactive | outcome [6]: inactive | outcome [7]: inactive | outcome [15]: inactive | outcome [8]: inactive | outcome [9]: inactive | outcome [10]: inactive | outcome [11]: inactive | outcome [16]: inactive | outcome [17]: inactive | outcome [12]: inactive

CN=C(NC#N)NCCSCc1csc(N=C(N)N)n1
outcome [1]: inactive | outcome [2]: inactive | outcome [4]: inactive | Potency [18]: inactive | outcome [5]: inactive | outcome [19]: inactive | outcome [6]: inactive | outcome [7]: inactive | outcome [8]: inactive | outcome [9]: inactive | outcome [10]: inactive | outcome [11]: inactive | outcome [16]: inactive | outcome [17]: inactive | outcome [12]: inactive | Potency [13]: inactive | outcome [14]: inactive

Cc1ccccc1N1CCN(CCc2nnc3n2CCCC3)CC1
outcome [1]: inactive | outcome [2]: inactive | Potency [3]: inactive | outcome [4]: inactive | outcome [5]: inactive | outcome [7]: inactive | outcome [15]: inactive | outcome [8]: inactive | outcome [9]: inactive | outcome [10]: inactive | outcome [11]: inactive | outcome [12]: inactive | Potency [13]: inactive | outcome [14]: inactive

CC(C)CCC(=O)CCC(C)C
outcome [1]: inactive | outcome [2]: inactive | outcome [4]: inactive | outcome [5]: inactive | outcome [19]: inactive | outcome [7]: inactive | outcome [15]: inactive | outcome [8]: inactive | outcome [9]: inactive | outcome [10]: inactive | outcome [11]: inactive | outcome [16]: inactive | outcome [12]: inactive | Potency [13]: inactive

C=CCOc1cc(Cl)ccc1C(=O)NCCN(CC)CC
outcome [1]: inactive | outcome [2]: inactive | outcome [4]: inactive | outcome [5]: inactive | outcome [19]: inactive | outcome [6]: inactive | outcome [7]: inactive | outcome [15]: inactive | outcome [8]: inactive | outcome [9]: inactive | outcome [10]: inactive | outcome [11]: inactive | outcome [16]: inactive | outcome [17]: inactive | outcome [12]: inactive | Potency [13]: inactive | outcome [14]: inactive

COc1cc2c(Nc3ccc(Br)cc3F)ncnc2cc1OCC1CCN(C)CC1
outcome [1]: inactive | Potency [3]: 13.3 µM (active) | outcome [4]: inactive | outcome [5]: inactive | outcome [6]: inactive | outcome [7]: inactive | outcome [15]: inactive | outcome [8]: inactive | outcome [9]: inactive | outcome [10]: inactive | outcome [11]: inactive | outcome [12]: inactive | Potency [13]: inactive

CCN(CCC#N)c1ccccc1
outcome [2]: inactive | outcome [4]: inactive | outcome [5]: inactive | outcome [19]: inactive | outcome [7]: inactive | outcome [15]: inactive | outcome [8]: inactive | outcome [9]: inactive | outcome [10]: inactive | outcome [11]: inactive | outcome [17]: inactive | outcome [12]: inactive | Potency [13]: inactive | outcome [14]: inactive

COc1ccc(/C=N/NC(=O)c2ccncc2)cc1OC
outcome [2]: inactive | Potency [3]: inactive | outcome [4]: inactive | outcome [5]: inactive | outcome [19]: inactive | outcome [7]: inactive | outcome [8]: inactive | outcome [9]: inactive | outcome [10]: inactive | outcome [11]: inactive | outcome [16]: inactive | outcome [17]: inactive | outcome [12]: inactive | Potency [13]: inactive | outcome [14]: inactive

CC(=O)Nc1ncc([N+](=O)[O-])s1
outcome [2]: inactive | Potency [3]: inactive | outcome [4]: inactive | outcome [5]: inactive | outcome [19]: inactive | outcome [6]: inactive | outcome [7]: inactive | outcome [8]: inactive | outcome [9]: inactive | outcome [10]: inactive | outcome [11]: inactive | outcome [16]: inactive | outcome [17]: inactive | outcome [12]: inactive | Potency [13]: inactive

CCOC(=O)C(C)(C)C
outcome [2]: inactive | Potency [3]: inactive | outcome [4]: inactive | Potency [18]: inactive | outcome [5]: inactive | outcome [19]: inactive | outcome [6]: inactive | outcome [7]: inactive | outcome [8]: inactive | outcome [9]: inactive | outcome [10]: inactive | outcome [11]: inactive | outcome [16]: inactive | outcome [17]: inactive | outcome [12]: inactive

Nc1cc(C(=O)O)ccc1Cl
outcome [2]: inactive | outcome [4]: inactive | outcome [5]: inactive | outcome [19]: inactive | outcome [6]: inactive | outcome [8]: inactive | outcome [9]: inactive | outcome [10]: inactive | outcome [11]: inactive | outcome [16]: inactive | outcome [17]: inactive | outcome [12]: inactive

COc1cccc2sc(N)nc12
outcome [2]: inactive | Potency [3]: inactive | outcome [4]: inactive | Potency [18]: 43.5 µM (active) | outcome [5]: inactive | outcome [6]: inactive | outcome [15]: inactive | outcome [8]: inactive | outcome [9]: inactive | outcome [10]: inactive | outcome [11]: inactive | outcome [16]: inactive | outcome [17]: inactive | outcome [12]: inactive

CC(=O)OCC(=O)[C@@]1(O)[C@H](OC(C)=O)C[C@H]2[C@@H]3CCC4=CC(=O)C=C[C@]4(C)[C@@]3(F)[C@@H](O)C[C@@]21C
outcome [2]: inactive | Potency [3]: inactive | outcome [4]: inactive | outcome [5]: inactive | outcome [19]: inactive | outcome [6]: inactive | outcome [7]: inactive | outcome [15]: inactive | outcome [8]: inactive | outcome [9]: inactive | outcome [10]: inactive | outcome [11]: inactive | outcome [16]: inactive | outcome [17]: inactive | outcome [12]: inactive | Potency [13]: 0.134 µM [inconclusive] (active)
